# The campaign covered roughly 66,000 compounds. About 960 (1.5%) showed an effect of 50% or more. The sample holds strong results, similar compounds and a random draw of the others, so the mix is not that of the screen.
# Test system: Trypanosoma brucei
# Assay: Trypanosoma brucei 72 hour study
# Type: functional, organism-based
# Parameters: scale not given: in the data most compounds retested in dose-response had high values
smiles,measurement,setting,value
Clc1ccccc1C1(c2ccnc(C3CCCC3)n2)CCNCC1,Percent Effect,"30 µM, 30.03 µM",101.7%
CC(C)(C)c1nccc(C2(c3ccccc3Cl)CCNCC2)n1,Percent Effect,"30 µM, 30.03 µM",98.68%
Clc1ccccc1C1(c2ccnc(-c3ncccn3)n2)CCNCC1,Percent Effect,"30 µM, 30.03 µM",30.19%
Clc1ccccc1C1(c2ccnc(CC3CC3)n2)CCNCC1,Percent Effect,"30 µM, 30.03 µM",25.18%
CC(C)c1nccc(C2(c3ccccc3Cl)CCNCC2)n1,Percent Effect,"30 µM, 30.03 µM",-6.514%
Clc1ccccc1C1(c2ccnc(C3CC3)n2)CCNCC1,Percent Effect,"30 µM, 30.03 µM",-58.64%
CC1(C)CC(N(Cc2ccccc2)Cc2ncc[nH]2)CC(C)(C)N1.O=C(O)CC(O)(CC(=O)O)C(=O)O,Percent Effect,"30.3 µM, […]",10.45%
CCN1CCN(C)C2(CCN(Cc3ccsc3)CC2)C1=O.O=C(O)C(F)(F)F.O=C(O)C(F)(F)F,Percent Effect,"30.3 µM, […]",-66.4%
O=C(O)C(F)(F)F.O=C1COC2(CCN(Cc3ccoc3)CC2)CN1,Percent Effect,"30 µM, 30.03 µM",-33.82%
O=C(O)C(F)(F)F.O=C(c1cnccn1)N1CCCC2(CCN(c3ncccn3)C2)C1 (configuration not stated),Percent Effect,"30 µM, 30.03 µM",-0.826%
CC(=O)N1CCN(S(=O)(=O)c2ccc(C)c(F)c2)CC1,Percent Effect,"30 µM, 30.03 µM",0.5413%
c1ccc2c(c1)CCN(c1nc(N3CCOCC3)c3nn[nH]c3n1)C2,Percent Effect,"30.3 µM, […]",-17%
Cc1nc(CO[C@@H]2CN(Cc3ccsc3)[C@@H]3COC[C@@H]32)cs1.O=C(O)C(F)(F)F,Percent Effect,"30 µM, 30.03 µM",-15.95%
CCOCCOC(C)C(=O)NCc1cn2cc(Br)ccc2n1 (configuration not stated),Percent Effect,"30 µM, 30.03 µM",14.67%
CCOCCCC(=O)NCc1cn2cc(Br)ccc2n1,Percent Effect,"30 µM, 30.03 µM",54.92%
CC(C)COCCC(=O)NCc1cn2cc(Br)ccc2n1,Percent Effect,"30 µM, 30.03 µM",-7.155%
OC1(CNCCN2CCCc3ccccc32)CCNC1 (configuration not stated),Percent Effect,"30.3 µM, […]",6.012%
OC1(CNCCCN2CCCc3ccccc32)CNCCOC1 (configuration not stated),Percent Effect,"30.3 µM, […]",12.14%
OC1(CNCCCN2CCc3ccccc32)CCNC1 (configuration not stated),Percent Effect,"30.3 µM, […]",99.09%
Cl.O=C(CCn1c(C(F)(F)F)cc2cccnc21)N1CCOCC1,Percent Effect,"30.3 µM, […]",-52.3%
CN(CCOc1cccc(F)c1)Cc1nc2c(cnn2C)c(=O)[nH]1,Percent Effect,"30.3 µM, […]",-16.26%
Cc1[nH]/c(=N\C(=O)c2csc(NCC(C)C)n2)sc1C,Percent Effect,"30 µM, 30.03 µM",99.84%
Cc1cccc(NC(=O)c2csc(NCC(C)C)n2)n1,Percent Effect,"30 µM, 30.03 µM",-6.262%
Cc1cc(O)c(OCC(=O)/N=c2\[nH]c(C)c(C)s2)cn1,Percent Effect,"30 µM, 30.03 µM",-31.23%
CC(C)CNc1nc(C(=O)/N=c2\[nH]nc(C(C)(C)C)s2)cs1,Percent Effect,"30 µM, 30.03 µM",-9.789%
Cc1cs/c(=N/C(=O)c2csc(NCC(C)C)n2)[nH]1,Percent Effect,"30 µM, 30.03 µM",86.34%
Cc1cnc(NC(=O)c2csc(NCC(C)C)n2)s1,Percent Effect,"30 µM, 30.03 µM",4.824%
O=C(O)C(F)(F)F.O=C(c1cscn1)N1CC[C@@H]2[C@@H]1CCN2C1CCOCC1,Percent Effect,"30.3 µM, […]",-53.41%
O=C(O)C(F)(F)F.O=C(c1ccccn1)N1CCc2ncc(Cn3cccn3)n2CC1,Percent Effect,"30.3 µM, […]",-7.142%
Cc1ccc(S(=O)(=O)N2C[C@H]3C[C@H](NC(=O)c4cnn(C)c4)[C@H]3C2)cc1,Percent Effect,"30.3 µM, […]",-2.175%
COc1c(CNCc2cccc(Cn3ccnc3C)c2)c(C)nn1C.Cl,Percent Effect,"30.3 µM, […]",-2.374%
same,Percent Effect,"10 mM, 10 mM as filed; unlikely as a test dose",-46.4%
CC(C)c1nc2c(n1C)CCN(Cc1nc(-c3ccsc3)no1)C2,Percent Effect,"30 µM, 30.03 µM",59.36%
Cn1c(C2CC2)nc2c1CCN(Cc1nc(-c3ccsc3)no1)C2,Percent Effect,"30.3 µM, […]",-7.992%
CC(C)c1nc2c(n1C)CCN(Cc1nc(-c3ccoc3)no1)C2,Percent Effect,"30.3 µM, […]",-0.2084%
COc1ccc(CN(C)[C@@H]2COC[C@H]2c2ccc(F)cc2)c(OC)c1.O=C(O)CC(O)(CC(=O)O)C(=O)O,Percent Effect,"30.3 µM, […]",4.622%
Br.CCOc1ccc(N(CC(=O)c2ccccc2)C2=NCCCCC2)cc1,Percent Effect,"30 µM, 30.03 µM",25.81%
COc1ccccc1CN1C[C@@H]2CN(C(C)=O)CCO[C@@H]2C1.O=C(O)C(F)(F)F,Percent Effect,"30.3 µM, […]",-77.53%
CN(Cc1nc(N2CCCC2)ncc1-c1ccncc1)C(=O)C(C)(C)C.Cl,Percent Effect,"30.3 µM, […]",34.69%
O=C(N[C@@H]1CCCNC1)C1(Oc2ccc(Cl)cc2)CCNCC1,Percent Effect,"30 µM, 30.03 µM",-80.08%
Cc1ccc(OC2(C(=O)NC(C)Cc3ccncc3)CCNCC2)cc1 (configuration not stated),Percent Effect,"30 µM, 30.03 µM",-4.697%
CN(Cc1ccncn1)C(=O)C1(Oc2ccc(Cl)cc2)CCNCC1,Percent Effect,"30.3 µM, […]",-35.89%
CN(Cc1ccoc1)C(=O)C1(Oc2ccc(Cl)cc2)CCNCC1,Percent Effect,"30.3 µM, […]",99.82%
Cc1ccc(OC2(C(=O)N(C)Cc3ccoc3)CCNCC2)cc1,Percent Effect,"30.3 µM, […]",91.09%
CN(C)C(=O)C1(Oc2ccc(Cl)cc2)CCNCC1,Percent Effect,"30.3 µM, […]",-28.66%
CC(C)CN1CCC2(CCN(Cc3ccsc3)CC2)C1=O,Percent Effect,"30.3 µM, […]",2.917%
CC(C)CNC(=O)N1CCC2(CC1)OC(C(N)=O)Cn1ccnc12.O=C(O)C(F)(F)F (configuration not stated),Percent Effect,"30.3 µM, […]",-37.34%
COCC[C@]1(O)CCN(Cc2nnc(C)s2)C[C@H]1C,Percent Effect,"30.3 µM, […]",-14.31%
O=C(O)C(F)(F)F.O=C(c1cccnc1)N1CCCC2(COCCN(c3ccccc3)C2)C1 (configuration not stated),Percent Effect,"30.3 µM, […]",-43.99%
Cc1ccc(CN2CC[C@@H](O)[C@@H]2Cc2cnn(C)c2)o1.O=C(O)C(F)(F)F,Percent Effect,"30.3 µM, […]",-387.9%
CNC(=O)C1(CCCc2ccncc2)CCCCN1.Cl (configuration not stated),Percent Effect,"30.3 µM, […]",-5.403%
COCCOC1CCN(C(C(=O)O)c2ccc(OC)c(F)c2)CC1 (configuration not stated),Percent Effect,"30.3 µM, […]",-2.66%
O=C(O)c1cc(/C=C/c2cccc3ccccc23)ncn1,Percent Effect,"30 µM, 30.03 µM",18.14%
Cn1ccnc1CN1CCC2(COCCN(S(=O)(=O)C3CC3)C2)C1 (configuration not stated),Percent Effect,"30.3 µM, […]",11.66%
Cn1ccnc1CN1CCC2(COCCN(Cc3ccsc3)C2)C1 (configuration not stated),Percent Effect,"30 µM, 30.03 µM",61.78%
Cn1ccnc1CN1CCC2(CC1)COCCN(c1ncccn1)C2,Percent Effect,"30.3 µM, […]",7.51%
Cc1noc(CN2C[C@H]3CC[C@@H]2CN(C2Cc4ccccc4C2)C3)n1,Percent Effect,"30 µM, 30.03 µM",16.7%
CC(=O)Nc1nc(C2CCN(C(=O)c3cccnc3)CC2)cs1,Percent Effect,"30 µM, 30.03 µM",31.28%
Cc1noc(C)c1CN1CCc2ncnc(-c3ccc(F)cc3)c2CC1.O=C(O)C(F)(F)F,Percent Effect,"30.3 µM, […]",-81.82%
O=S(=O)(NCCNc1cc(-n2cccc2)ncn1)c1cccs1,Percent Effect,"30.3 µM, […]",16.28%
CCS(=O)(=O)NCCNc1cc(-n2cccc2)ncn1,Percent Effect,"30.3 µM, […]",14.19%
Cc1ccc(S(=O)(=O)NCCNc2cc(-n3cccc3)ncn2)c(C)c1,Percent Effect,"30.3 µM, […]",53.4%

# Source: ChEMBL document CHEMBL3988442, “University of Dundee, Small-Polar-MMV Screening Library” (2021)
